“And” between values parts separate entries of the source, which are not always exact repeats. Identical values can stand only once. Some structures have more than one record in an assay (separate samples or runs), and their calls can disagree. The source made the active and inactive calls. How the source made its calls: active means hit-call score of the fitted dose curve at least 0.9, where 1 is the maximum; inactive means score below 0.9.
What was measured:
[1] = read-out: Vascular endothelial growth factor receptor 2 (Homo sapiens) (UniProt P35968); experiment: BSK_4H_VEGFRII: BioMAP Diversity Plus: 4H Assay for Vascular endothelial growth factor receptor 2 (VEGFR2) Biomarker Activity (AID 2283031); settings: primary human endothelial cells (HUVEC); actives raise or lower the signal;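 on AC50: cell-surface VEGFR2 protein level quantified by ELISA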
Summary of the method: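 Primary human umbilical vein endothelial cells (4H system), 24 h exposure; cell-surface VEGFR2 measured by ELISA. Bidirectional fitting versus DMSO; cytotoxicity checked in parallel by SRB total-protein staining.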

[2] = read-out: Vascular cell adhesion molecule 1 (VCAM1), VCAM1 (gene 7412); experiment: BSK_4H_VCAM1: BioMAP Diversity Plus: 4H Assay for Vascular cell adhesion molecule 1 (VCAM1) Biomarker Activity (AID 2283033); settings: primary human endothelial cells (HUVEC); actives raise or lower the signal
Summary of the method: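 Chemicals are added to primary human umbilical vein endothelial cells. After 24 h, VCAM-1 levels are measured by ELISA. Values come from bidirectional fitting referenced to DMSO.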

[3] = read-out: Interferon-gamma inducible Protein 10 (IP10), CXCL10 (gene 3627); experiment: BSK_BE3C_IP10: BioMAP Diversity Plus: BE3C Assay for Interferon-gamma inducible Protein 10 (IP10) Biomarker Activity (AID 2283034); settings: primary human bronchial epithelial cells; actives raise or lower the signal
Summary of the method: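 IP-10 quantified by ELISA serves as the endpoint. Cells: primary human bronchial epithelium, read 24 h after compound addition. Activity is derived by bidirectional fitting with DMSO as negative control.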

[4] = read-out: Monokine induced gamma interferon (MIG), CXCL9 (gene 4283); experiment: BSK_BE3C_MIG: BioMAP Diversity Plus: BE3C Assay for Monokine induced gamma interferon (MIG) Biomarker Activity (AID 2283035); settings: primary human bronchial epithelial cells; actives raise or lower the signal
Summary of the method: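 hu bronchial epithelial 1° cells, 24 h cpd; MIG by ELISA; bidirectional fit, DMSO = baseline.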

[5] = read-out: Transforming growth factor beta 1 (TGFb1), TGFB1 (gene 7040); experiment: BSK_BE3C_TGFb1: BioMAP Diversity Plus: BE3C Assay for Transforming growth factor beta 1 (TGFb1) Biomarker Activity (AID 2283036); settings: primary human bronchial epithelial cells; actives raise or lower the signal
Summary of the method: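 Bronchial epithelial primary cells are treated with test chemical, then TGF-b1 is quantified by ELISA after 24 hours. Values derive from bidirectional fitting against DMSO, with cytotoxicity checked by SRB staining in parallel cultures.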

[6] = read-out: Plasminogen activator inhibitor-1 (PAI1), SERPINE1 (gene 5054); experiment: BSK_BE3C_PAI1: BioMAP Diversity Plus: BE3C Assay for Plasminogen activator inhibitor-1 (PAI1) Biomarker Activity (AID 2283037); settings: primary human bronchial epithelial cells; actives raise or lower the signal
Summary of the method: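 Values derive from bidirectional fitting against DMSO baseline of PAI-1 levels, measured by ELISA in human bronchial epithelial cells 24 h after compound addition.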

[7] = read-out: urokinase plasminogen activator (uPA), PLAU (gene 5328); experiment: BSK_BE3C_uPA: BioMAP Diversity Plus: BE3C Assay for urokinase plasminogen activator (uPA) Biomarker Activity (AID 2283038); settings: primary human bronchial epithelial cells; actives raise or lower the signal
Summary of the method: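 Primary human bronchial epithelial cells, uPA measured by ELISA 24 h after dosing. Bidirectional change relative to DMSO; cytotoxicity checked in parallel cultures by sulforhodamine B total-protein staining.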

[8] = read-out: Urokinase-type plasminogen activator receptor (uPAR), PLAUR (gene 5329); experiment: BSK_BE3C_uPAR: BioMAP Diversity Plus: BE3C Assay for Urokinase-type plasminogen activator receptor (uPAR) Biomarker Activity (AID 2283039); settings: primary human bronchial epithelial cells; actives raise or lower the signal
Summary of the method: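 Steps: dose human primary bronchial epithelial cells, incubate 24 h, measure uPAR by ELISA, then fit gain- or loss-of-signal response bidirectionally relative to DMSO.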

[9] = read-out: Interleukin-6 (IL6), IL6 (gene 3569); experiment: BSK_CASM3C_IL6: BioMAP Diversity Plus: CASM3C Assay for Interleukin-6 (IL6) Biomarker Activity for (AID 2283040); settings: primary human coronary artery smooth muscle cells; actives raise or lower the signal
[10] = read-out: Tissue plasminogen activator (tPA), PLAT (gene 5327); experiment: BSK_BE3C_tPA: BioMAP Diversity Plus: BE3C Assay for Tissue plasminogen activator (tPA) Biomarker Activity (AID 2283041); settings: primary human bronchial epithelial cells; actives raise or lower the signal
Summary of the method: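 Gain- or loss-of-signal in tPA, measured by ELISA, derived by bidirectional fitting against DMSO. Cells: human primary bronchial epithelial; read at 24 h after chemical dosing.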

[11] = read-out: Interleukin-8 (IL8), CXCL8 (gene 3576); experiment: BSK_CASM3C_IL8: BioMAP Diversity Plus: CASM3C Assay for Interleukin-8 (IL8) Biomarker Activity (AID 2283042); settings: primary human coronary artery smooth muscle cells; actives raise or lower the signal;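 further: IL-8 protein level quantified by ELISA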
[12] = read-out: Human Leukocyte Antigen - DR isotype (HLADR), HLA-DRA (gene 3122); experiment: BSK_CASM3C_HLADR: BioMAP Diversity Plus: CASM3C Assay for Human Leukocyte Antigen - DR isotype (HLADR) Biomarker Activity (AID 2283043); settings: primary human coronary artery smooth muscle cells; actives raise or lower the signal;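 further: cell-surface HLA-DR protein level quantified by ELISA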
[13] = read-out: Macrophage colony-stimulating factor (MCSF), CSF1 (gene 1435); experiment: BSK_CASM3C_MCSF: BioMAP Diversity Plus: CASM3C Assay for Macrophage colony-stimulating factor (MCSF) Biomarker Activity (AID 2283044); settings: primary human coronary artery smooth muscle cells; actives raise or lower the signal;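 further: M-CSF protein amount quantified by ELISA after 24 h exposure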
[14] = read-out: Low-density lipoprotein receptor (LDLR), LDLR (gene 3949); experiment: BSK_CASM3C_LDLR: BioMAP Diversity Plus: CASM3C Assay for Low-density lipoprotein receptor (LDLR) Biomarker Activity (AID 2283045); settings: primary human coronary artery smooth muscle cells; actives raise or lower the signal;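 further: LDLR protein level on the cell surface quantified by ELISA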
[15] = read-out: Monocyte Chemoattractant Protein-1 (MCP1), CCL2 (gene 6347); experiment: BSK_CASM3C_MCP1: BioMAP Diversity Plus: CASM3C Assay for Monocyte Chemoattractant Protein-1 (MCP1) Biomarker Activity (AID 2283046); settings: primary human coronary artery smooth muscle cells; actives raise or lower the signal;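 further: MCP-1 level quantified by ELISA 24 h after dosing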
[16] = BSK_CASM3C_Proliferation: Cell Proliferation Assessment in the BioMAP Diversity Plus: CASM3C Assay (AID 2283047); settings: primary human coronary artery smooth muscle cells;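 further: sulforhodamine B total protein stain as relative cell number at 560 nm; sub-confluent cells exposed 48 h before staining; fitted both ways against DMSO so gain or loss of cell number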
[17] = read-out: Monokine induced gamma interferon (MIG), CXCL9 (gene 4283); experiment: BSK_CASM3C_MIG: BioMAP Diversity Plus: CASM3C Assay for Monokine induced gamma interferon (MIG) Biomarker Activity (AID 2283048); settings: primary human coronary artery smooth muscle cells; actives raise or lower the signal;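 further: MIG protein level measured by ELISA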
[18] = read-out: serum amyloid A (SAA), SAA1 (gene 6288); experiment: BSK_CASM3C_SAA: BioMAP Diversity Plus: CASM3C Assay for serum amyloid A (SAA) Biomarker Activity (AID 2283049); settings: primary human coronary artery smooth muscle cells; actives raise or lower the signal;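 further: SAA protein level quantified by ELISA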
[19] = BSK_CASM3C_SRB: Viability Assessment in the BioMAP Diversity Plus: CASM3C Assay (AID 2283050); settings: primary human coronary artery smooth muscle cells;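 further: total protein by SRB staining as cytotoxicity measure in parallel cultures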
[20] = read-out: Human Leukocyte Antigen - DR isotype (HLADR), HLA-DRA (gene 3122); experiment: BSK_BE3C_HLADR: BioMAP Diversity Plus: BE3C Assay for Human Leukocyte Antigen - DR isotype (HLADR) Biomarker Activity (AID 2283032); settings: primary human bronchial epithelial cells; actives raise or lower the signal
Summary of the method: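 Chemicals are dosed onto BE3C bronchial epithelial cultures of human origin and left 24 h. HLA-DR is then measured by ELISA, and the endpoint is fitted in both directions using DMSO as the activity baseline.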

Measured: AC50

CN(C)C(=O)Nc1ccc(Oc2ccc(Cl)cc2)cc1
active: [5] 3.97 µM | [9] 42.7 nM | [10] 4.19 µM
not listed: [20]
inactive: all other assays above

Clc1cc(Cl)c(-c2c(Cl)c(Cl)cc(Cl)c2Cl)cc1Cl
active: [1] 10 µM | [20] 12.9 µM | [2] 8.56 µM | [3] 17.5 µM | [6] 10 µM | [8] 1.98 µM | [16] 23 nM
inactive: all other assays above

CCN(CC)C(=O)N(CC)CC
not listed: [20]
inactive: all other assays above

CN(C)C(=S)SC(=S)N(C)C
active: [2] 26.9 µM | [3] 34.7 µM | [4] 34.9 µM | [7] 19.9 µM | [8] 31.7 µM | [12] 19.9 µM | [16] 19900 nM | [17] 19.9 µM
not listed: [20]
inactive: all other assays above

CC1(C)CCC[C@]2(C)[C@H]3CCO[C@]3(C)CC[C@@H]12
inactive: [1] | [2] | [3] | [4] | [6] | [7] | [8] | [11] | [13] | [14]
active: [1] 31.9 µM | [2] 30.4 µM | [6] 36.4 µM | [7] 26.2 µM | [9] 31.5 µM and 16.6 µM | [10] 23 µM and 20 µM | [11] 33 µM | [12] 34.9 µM and 32.9 µM | [13] 20 µM | [15] 33.4 µM and 33.3 µM | [16] 36.3 µM and 36.8 µM | [17] 30.4 µM and 31.2 µM | [18] 34.2 µM and 31.3 µM | [19] 34.5 µM and 35.3 µM

From PubChem BioAssay (EPA / NIEHS)
